Source: PubChem BioAssay (NCI)
About 83,000 compounds went through this panel and 20% of them were active in at least one assay; those are over-represented in the sample as a whole.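 Single-dose data. Exposure time 48 hours. Values below 10 considered active.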 Active and inactive are the calls of the source.

Assays:
Test in all cases: NCI-60 one-dose screen, 48 h (100 = growth as untreated, 0 = no growth, -100 = all killed)
Details in all cases: 10 µM
HCT-15 colon = tested on: HCT-15 colon
HT29 colon = tested on: HT29 colon
SNB-75 CNS = tested on: SNB-75 CNS
SNB-19 CNS = tested on: SNB-19 CNS
U251 CNS = tested on: U251 CNS
PC-3 prostate = tested on: PC-3 prostate
SK-MEL-5 melanoma = tested on: SK-MEL-5 melanoma
UACC-62 melanoma = tested on: UACC-62 melanoma
LOX IMVI melanoma = tested on: LOX IMVI melanoma
SK-MEL-28 melanoma = tested on: SK-MEL-28 melanoma

Measured: growth

COC(=O)C1(C(=O)OC)C2C(=O)C3C(C21)C3(C(=O)OC(C)(C)C)C(=O)OC(C)(C)C (stereo not given)
inactive: HCT-15 colon 108% | HT29 colon 112% | SNB-75 CNS 88.5% | SNB-19 CNS 110% | U251 CNS 104% | PC-3 prostate 90.2% | SK-MEL-5 melanoma 100% | UACC-62 melanoma 112% | LOX IMVI melanoma 103% | SK-MEL-28 melanoma 107%

CC1(C)CC(=O)c2c(nc3ccc(Cl)cc3c2-c2ccccc2)C1
inactive: HCT-15 colon 81.3% | HT29 colon 98.6% | SNB-75 CNS 95.7% | SNB-19 CNS 90% | U251 CNS 102% | PC-3 prostate 48.7% | SK-MEL-5 melanoma 73% | UACC-62 melanoma 75.3% | LOX IMVI melanoma 93.4% | SK-MEL-28 melanoma 174%

COc1cc(C(=O)n2nc(N)c3c(C)cc(C)nc32)cc(OC)c1OC
inactive: HCT-15 colon 33.2% | HT29 colon 24% | SNB-75 CNS 57.9% | SNB-19 CNS 98.4% | U251 CNS 72.1% | PC-3 prostate 81.2% | SK-MEL-5 melanoma 73.8% | UACC-62 melanoma 80.5% | LOX IMVI melanoma 54% | SK-MEL-28 melanoma 97.6%

O=C1/C(=C/c2cccs2)CCC/C1=C\c1cccs1
inactive: HCT-15 colon 78.9% | HT29 colon 73.9% | SNB-75 CNS 110% | SNB-19 CNS 105% | U251 CNS 83.8% | PC-3 prostate 89.6% | SK-MEL-5 melanoma 83% | UACC-62 melanoma 77% | LOX IMVI melanoma 92.4% | SK-MEL-28 melanoma 102%

COc1cc2c3c(cccc3c1)C(=O)N(CCN1CCCC1)C2=O
active: HT29 colon 0.567% | SK-MEL-5 melanoma -33.3% | UACC-62 melanoma -34% | LOX IMVI melanoma -2.23%
inactive: HCT-15 colon 20.1% | SNB-75 CNS 23.5% | SNB-19 CNS 31.7% | U251 CNS 25.9% | PC-3 prostate 14.3% | SK-MEL-28 melanoma 19.1%

CCCCCCCCCCCCCCCCn1cc[n+](C)c1
active: HCT-15 colon 9.85% | HT29 colon -100% | SNB-75 CNS -98.6% | SNB-19 CNS -75.9% | U251 CNS -70% | PC-3 prostate -69.7% | SK-MEL-5 melanoma -95.2% | UACC-62 melanoma -94.6% | LOX IMVI melanoma -50.4% | SK-MEL-28 melanoma -86.2%

FC(F)(F)c1ccc(-c2ncc(-c3ccc(C(F)(F)F)cc3)c(NCc3cc(C(F)(F)F)cc(C(F)(F)F)c3)n2)cc1
inactive: HCT-15 colon 44.9% | HT29 colon 76.1% | SNB-75 CNS 72.4% | SNB-19 CNS 29.1% | U251 CNS 27.1% | PC-3 prostate 31.4% | SK-MEL-5 melanoma 96.9% | UACC-62 melanoma 51.6% | LOX IMVI melanoma 21.5% | SK-MEL-28 melanoma 89.5%

CC(=O)Nc1ccc2c(c1)C(N1CC3CCC(CC3)C1)c1ccccc1-2 (stereo not given)
inactive: HCT-15 colon 53.3% | HT29 colon 75.1% | SNB-75 CNS 88.6% | SNB-19 CNS 107% | U251 CNS 77.7% | PC-3 prostate 34.8% | SK-MEL-5 melanoma 49.3% | UACC-62 melanoma 60.5% | LOX IMVI melanoma 93.3% | SK-MEL-28 melanoma 108%

CCNC(=S)NN
inactive: HCT-15 colon 86.1% | HT29 colon 56.2% | SNB-75 CNS 77% | SNB-19 CNS 97.2% | U251 CNS 87.2% | PC-3 prostate 60.7% | SK-MEL-5 melanoma 102% | UACC-62 melanoma 99.2% | LOX IMVI melanoma 96.8% | SK-MEL-28 melanoma 107%

CCCCn1c(=O)[nH]c2c(c1=O)C(c1ccc(Cl)cc1)c1c([nH]c(=O)n(CCCC)c1=O)N2
inactive: HCT-15 colon 95.6% | HT29 colon 97.2% | SNB-75 CNS 91.7% | SNB-19 CNS 99.5% | U251 CNS 94% | PC-3 prostate 93.4% | SK-MEL-5 melanoma 102% | UACC-62 melanoma 98.2% | LOX IMVI melanoma 94.9% | SK-MEL-28 melanoma 102%

O=[N+]([O-])c1ccc(S(=O)(=O)OCCCCOS(=O)(=O)c2ccc([N+](=O)[O-])cc2)cc1
inactive: HCT-15 colon 114% | HT29 colon 107% | SNB-75 CNS 92% | SNB-19 CNS 112% | U251 CNS 104% | PC-3 prostate 98.4% | SK-MEL-5 melanoma 100% | UACC-62 melanoma 99.8% | LOX IMVI melanoma 94.6% | SK-MEL-28 melanoma 99.1%

O=C(N/N=c1/ccoc2cccnc12)N1CCN(c2ncccn2)CC1
active: SK-MEL-5 melanoma -36.8% | UACC-62 melanoma 7.9%
inactive: HCT-15 colon 24.9% | HT29 colon 34.6% | SNB-75 CNS 70.7% | SNB-19 CNS 35% | U251 CNS 17.9% | PC-3 prostate 26.2% | LOX IMVI melanoma 18.1% | SK-MEL-28 melanoma 48.4%

COc1cccc2c1O/C(=C\c1ccc([N+](=O)[O-])s1)C2=O
active: HCT-15 colon 8.57%
inactive: HT29 colon 77.3% | SNB-75 CNS 81.5% | SNB-19 CNS 86.6% | U251 CNS 45.2% | PC-3 prostate 32.9% | SK-MEL-5 melanoma 73.7% | UACC-62 melanoma 35.9% | LOX IMVI melanoma 40.6% | SK-MEL-28 melanoma 78.4%

COCCOC(=O)NC(=O)Nc1ccc(/C(=N/O)c2ccc(Cl)cc2)cc1
inactive: SNB-75 CNS 19.9% | SNB-19 CNS 31.4% | U251 CNS 17.9% | PC-3 prostate 26.1% | UACC-62 melanoma 15.7% | LOX IMVI melanoma 22.5% | SK-MEL-28 melanoma 69.1%
active: HCT-15 colon 9.7% | HT29 colon -20.5% | SK-MEL-5 melanoma -17.2%

O=C1/C(=C/c2ccc(O)cc2)Cc2ccc(Cl)cc21
inactive: HCT-15 colon 89.2% | HT29 colon 110% | SNB-75 CNS 73.4% | SNB-19 CNS 93.9% | U251 CNS 95.8% | PC-3 prostate 92.6% | SK-MEL-5 melanoma 79.3% | UACC-62 melanoma 77.3% | LOX IMVI melanoma 84.2% | SK-MEL-28 melanoma 114%

Cc1ccc([P+](Cc2ccccc2)(c2ccccc2)c2ccccc2)cc1
inactive: HCT-15 colon 87.4% | SNB-19 CNS 24.7% | U251 CNS 10.1% | LOX IMVI melanoma 16.8% | SK-MEL-28 melanoma 24.4%
active: HT29 colon 3.42% | SNB-75 CNS 6.53% | PC-3 prostate 2.37% | SK-MEL-5 melanoma -43% | UACC-62 melanoma 1.54%

C[C@]12CC[C@H]3[C@@H](CCC4=CC(=O)CC[C@@]43C)[C@@H]1CC[C@@H]2c1csc(N)n1
active: SK-MEL-5 melanoma 9.04%
inactive: HCT-15 colon 46.5% | HT29 colon 56.6% | SNB-75 CNS 92.5% | SNB-19 CNS 71.5% | U251 CNS 56.9% | PC-3 prostate 19.3% | UACC-62 melanoma 41.8% | LOX IMVI melanoma 59.3% | SK-MEL-28 melanoma 82.8%

FC(F)(F)c1ccc(-c2nc(-c3nc4cc(Cl)c(Cl)cc4[nH]3)c3ccccn23)cc1
active: SNB-75 CNS -16.1%
inactive: HCT-15 colon 82.6% | HT29 colon 55.9% | SNB-19 CNS 84.4% | U251 CNS 47.6% | PC-3 prostate 48.3% | SK-MEL-5 melanoma 53.4% | UACC-62 melanoma 71.1% | LOX IMVI melanoma 62.6% | SK-MEL-28 melanoma 57.4%

Clc1cc(Cl)c(Cl)c(-c2nc(-c3cccnc3)cs2)c1
inactive: HCT-15 colon 87.1% | HT29 colon 46.3% | SNB-75 CNS 91.7% | SNB-19 CNS 103% | U251 CNS 88.7% | PC-3 prostate 88.5% | SK-MEL-5 melanoma 93.9% | UACC-62 melanoma 77.5% | LOX IMVI melanoma 64.4% | SK-MEL-28 melanoma 72.2%

CCCCCCCCCCCCCCCCCBr
inactive: HCT-15 colon 102% | HT29 colon 97.5% | SNB-75 CNS 84.3% | SNB-19 CNS 95.9% | U251 CNS 103% | PC-3 prostate 92.6% | SK-MEL-5 melanoma 98.9% | UACC-62 melanoma 104% | LOX IMVI melanoma 101% | SK-MEL-28 melanoma 108%

COc1ccc(-c2csc(NC(=O)CO[N+](=O)[O-])n2)cc1
inactive: HCT-15 colon 104% | HT29 colon 105% | SNB-75 CNS 96.1% | SNB-19 CNS 102% | U251 CNS 98.6% | PC-3 prostate 80.7% | SK-MEL-5 melanoma 30.3% | UACC-62 melanoma 101% | LOX IMVI melanoma 88% | SK-MEL-28 melanoma 105%

Cc1ccc(C)c2c1sc1nc3n[nH]c(N)c3c(=N)n12
inactive: HCT-15 colon 102% | HT29 colon 111% | SNB-75 CNS 88.5% | SNB-19 CNS 99% | U251 CNS 100% | PC-3 prostate 85.7% | SK-MEL-5 melanoma 99.3% | UACC-62 melanoma 108% | LOX IMVI melanoma 96.2% | SK-MEL-28 melanoma 106%

CC1=CSC2=NC(c3ccc(Cl)c(Cl)c3)=CC(c3ccc(Cl)cc3)N12 (stereo not given)
inactive: HCT-15 colon 66.9% | HT29 colon 101% | SNB-19 CNS 38.5% | U251 CNS 34.8% | PC-3 prostate 45.4% | SK-MEL-5 melanoma 13.6% | UACC-62 melanoma 10.6% | SK-MEL-28 melanoma 37.4%
active: SNB-75 CNS -21.8% | LOX IMVI melanoma -82.4%

CCCCCCOc1ccc(/C=C/C(=O)c2ccc(B(O)O)cc2)cc1
inactive: HCT-15 colon 75.1% | HT29 colon 74.5% | SNB-75 CNS 58.5% | SNB-19 CNS 104% | U251 CNS 77.5% | PC-3 prostate 72.6% | SK-MEL-5 melanoma 81.4% | UACC-62 melanoma 79% | LOX IMVI melanoma 83.7% | SK-MEL-28 melanoma 106%

Nc1ccccc1NC(=O)CCCCCCC(=O)Nc1ccc2c(c1)/C(=C/c1ccc[nH]1)C(=O)N2
inactive: HCT-15 colon 89.8% | HT29 colon 48.2% | SNB-19 CNS 49.8% | U251 CNS 20.5% | PC-3 prostate 29% | SK-MEL-5 melanoma 55.1% | UACC-62 melanoma 25.8% | LOX IMVI melanoma 43.9% | SK-MEL-28 melanoma 42.7%
active: SNB-75 CNS -2.9%

COc1cccc(-c2nnc(COc3ccc(-c4nc5ccc(C)cc5[nH]4)cc3OC)o2)c1
inactive: HCT-15 colon 18.5% | HT29 colon 21.4% | SNB-75 CNS 56.6% | SNB-19 CNS 69.6% | U251 CNS 23% | PC-3 prostate 57.7% | SK-MEL-5 melanoma 70.4% | UACC-62 melanoma 79.9% | LOX IMVI melanoma 78.4% | SK-MEL-28 melanoma 65.2%

CC(=O)c1c(O)cc2c3c1OC(C)(C)C1CCC(C)(CC31)O2 (stereo not given)
inactive: HCT-15 colon 97.5% | HT29 colon 90.6% | SNB-75 CNS 96% | SNB-19 CNS 98.7% | U251 CNS 102% | PC-3 prostate 88.8% | SK-MEL-5 melanoma 83.1% | UACC-62 melanoma 88.5% | LOX IMVI melanoma 97.9% | SK-MEL-28 melanoma 111%
